Holding throughout (assay): DAPPL (digital affinity profiling via proximity ligation, sequencing); 10 mM Tris-HCl pH 7.5, 50 mM NaCl, 1 mM DTT, 4% glycerol, room temperature, 30 min; GST-TFs on glutathione beads, 16-mer random dsDNA library, 0.1% formaldehyde crosslink after washing; high values mean tight binding
What all share (conditions): protein: recombinant; tags: N-terminal GST; dsDNA, one strand shown

For one assay, the target named is T1, ELK1 (Homo sapiens, UniProt P19419 1-428).
T1 sequence: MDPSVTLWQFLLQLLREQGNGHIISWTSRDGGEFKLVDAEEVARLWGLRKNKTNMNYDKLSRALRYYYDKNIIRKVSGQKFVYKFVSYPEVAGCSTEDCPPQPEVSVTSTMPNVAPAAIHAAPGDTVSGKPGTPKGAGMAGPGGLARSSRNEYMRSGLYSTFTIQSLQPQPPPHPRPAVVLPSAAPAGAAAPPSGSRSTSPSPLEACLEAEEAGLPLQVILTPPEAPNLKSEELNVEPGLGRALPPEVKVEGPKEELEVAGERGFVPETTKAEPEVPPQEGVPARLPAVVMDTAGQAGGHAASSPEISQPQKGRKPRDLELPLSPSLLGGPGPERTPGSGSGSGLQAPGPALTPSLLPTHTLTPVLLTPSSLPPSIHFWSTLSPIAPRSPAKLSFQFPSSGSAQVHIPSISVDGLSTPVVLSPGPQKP
The essentials:
(§1)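 GST fusions of human transcription factors were expressed in yeast and captured with glutathione beads. Once given DNA barcodes and pooled alongside a tag-only sample, they were incubated for 30 min at room temperature with 200 nmole of a random double-stranded 16-mer DNA library in Tris/NaCl/DTT/glycerol buffer, then washed, crosslinked (0.1% formaldehyde), proximity-ligated, PCR-amplified and sequenced on an Illumina NextSeq500. The binding signal of each hexamer is its read frequency for a factor divided by its frequency for the tag-only sample.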

The target of a further assay is T2, GABPA (Homo sapiens, UniProt Q06546 1-454).
T2 sequence: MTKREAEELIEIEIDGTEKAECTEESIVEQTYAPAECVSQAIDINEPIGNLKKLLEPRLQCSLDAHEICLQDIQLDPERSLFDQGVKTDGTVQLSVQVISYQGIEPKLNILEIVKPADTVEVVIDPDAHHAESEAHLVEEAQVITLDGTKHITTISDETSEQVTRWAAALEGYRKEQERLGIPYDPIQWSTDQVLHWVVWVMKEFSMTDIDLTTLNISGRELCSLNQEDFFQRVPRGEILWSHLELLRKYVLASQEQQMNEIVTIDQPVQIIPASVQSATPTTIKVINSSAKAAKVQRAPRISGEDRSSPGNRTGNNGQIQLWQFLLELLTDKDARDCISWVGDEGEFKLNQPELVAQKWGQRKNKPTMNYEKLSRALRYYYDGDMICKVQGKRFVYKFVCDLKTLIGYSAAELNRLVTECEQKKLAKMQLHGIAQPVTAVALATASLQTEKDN
An outline of the steps: as §1

The target of another assay is T3, ERG (Homo sapiens, UniProt P11308 1-479).
T3 sequence: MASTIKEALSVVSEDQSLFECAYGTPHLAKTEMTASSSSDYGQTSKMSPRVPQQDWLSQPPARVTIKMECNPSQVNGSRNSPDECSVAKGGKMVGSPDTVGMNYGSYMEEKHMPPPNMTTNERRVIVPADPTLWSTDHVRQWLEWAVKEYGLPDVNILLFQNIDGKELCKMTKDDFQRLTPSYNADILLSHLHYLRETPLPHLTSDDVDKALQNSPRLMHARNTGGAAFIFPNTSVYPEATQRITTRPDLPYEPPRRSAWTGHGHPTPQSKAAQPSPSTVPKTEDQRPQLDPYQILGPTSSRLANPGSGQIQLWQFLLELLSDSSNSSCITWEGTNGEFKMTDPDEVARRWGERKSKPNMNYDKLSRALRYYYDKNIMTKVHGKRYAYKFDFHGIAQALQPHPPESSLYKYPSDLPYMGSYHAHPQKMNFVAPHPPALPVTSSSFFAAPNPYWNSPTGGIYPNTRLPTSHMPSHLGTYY
The essentials:
as §1

A further assay concerns the target ELF1 (Homo sapiens, UniProt P32519 1-619). An outline of the steps: as §1
The next assay deals with T4, EHF (Homo sapiens, UniProt Q9NZC4 1-300).
T4 sequence: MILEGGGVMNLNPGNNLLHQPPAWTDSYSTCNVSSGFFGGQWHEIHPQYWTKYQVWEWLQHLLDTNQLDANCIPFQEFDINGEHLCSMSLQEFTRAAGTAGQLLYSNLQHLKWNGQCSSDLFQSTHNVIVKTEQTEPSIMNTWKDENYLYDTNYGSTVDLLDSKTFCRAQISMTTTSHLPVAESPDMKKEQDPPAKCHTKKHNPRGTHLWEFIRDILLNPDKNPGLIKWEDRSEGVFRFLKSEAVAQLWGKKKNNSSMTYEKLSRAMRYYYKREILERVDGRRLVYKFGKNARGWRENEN
The essentials: as §1

The target in the next assay is SPI1 (Homo sapiens, UniProt P17947 1-270). The essentials: as §1
Another assay deals with SPIB (Homo sapiens, UniProt Q01892 1-262). An outline of the steps:
as §1

Another assay concerns the target T5, FEV (Homo sapiens, UniProt Q99581 1-238).
T5 sequence: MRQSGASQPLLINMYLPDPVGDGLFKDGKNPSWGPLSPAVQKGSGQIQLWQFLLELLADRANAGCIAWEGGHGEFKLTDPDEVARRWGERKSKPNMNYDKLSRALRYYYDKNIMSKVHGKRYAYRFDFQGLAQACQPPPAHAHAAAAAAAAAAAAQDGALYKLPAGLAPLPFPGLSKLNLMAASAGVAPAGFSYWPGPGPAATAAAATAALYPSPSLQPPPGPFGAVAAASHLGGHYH
An outline of the steps: as §1

A further assay deals with ETV5 (Homo sapiens, UniProt P41161 1-510). An outline of the steps:
as §1

Another assay deals with ELF4 (Homo sapiens, UniProt Q99607 1-663). An outline of the steps: as §1
The target in the next assay is T6, ELK4 (Homo sapiens, UniProt P28324-2 1-405).
T6 sequence: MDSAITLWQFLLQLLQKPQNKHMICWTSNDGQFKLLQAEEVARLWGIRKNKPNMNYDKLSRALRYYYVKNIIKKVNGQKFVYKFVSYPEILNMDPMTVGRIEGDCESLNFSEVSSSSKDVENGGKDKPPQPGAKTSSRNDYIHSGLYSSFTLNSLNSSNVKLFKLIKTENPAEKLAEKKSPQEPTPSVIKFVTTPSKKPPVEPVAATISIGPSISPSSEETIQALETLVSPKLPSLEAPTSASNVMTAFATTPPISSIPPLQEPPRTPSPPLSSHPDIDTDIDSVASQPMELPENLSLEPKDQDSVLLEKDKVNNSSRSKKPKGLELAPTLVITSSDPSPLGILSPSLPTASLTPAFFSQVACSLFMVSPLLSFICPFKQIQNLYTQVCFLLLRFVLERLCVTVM
An outline of the steps: as §1

A further assay has as its target T7, ETV2 (Homo sapiens, UniProt O00321 1-342).
T7 sequence: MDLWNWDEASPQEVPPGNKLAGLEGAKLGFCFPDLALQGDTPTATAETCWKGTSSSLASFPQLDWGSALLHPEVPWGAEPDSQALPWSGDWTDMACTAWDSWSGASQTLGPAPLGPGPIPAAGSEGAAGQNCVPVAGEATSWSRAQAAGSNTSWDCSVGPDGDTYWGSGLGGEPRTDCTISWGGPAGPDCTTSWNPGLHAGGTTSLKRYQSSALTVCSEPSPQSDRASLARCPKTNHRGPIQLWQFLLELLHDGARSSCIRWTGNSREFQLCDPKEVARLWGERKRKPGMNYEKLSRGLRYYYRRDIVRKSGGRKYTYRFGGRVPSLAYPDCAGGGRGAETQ
An outline of the steps:
as §1

The next assay concerns the target ETV1 (Homo sapiens, UniProt P50549 1-477). The essentials: as §1
The next assay concerns the target T8, ERF (Homo sapiens, UniProt P50548 1-548).
T8 sequence: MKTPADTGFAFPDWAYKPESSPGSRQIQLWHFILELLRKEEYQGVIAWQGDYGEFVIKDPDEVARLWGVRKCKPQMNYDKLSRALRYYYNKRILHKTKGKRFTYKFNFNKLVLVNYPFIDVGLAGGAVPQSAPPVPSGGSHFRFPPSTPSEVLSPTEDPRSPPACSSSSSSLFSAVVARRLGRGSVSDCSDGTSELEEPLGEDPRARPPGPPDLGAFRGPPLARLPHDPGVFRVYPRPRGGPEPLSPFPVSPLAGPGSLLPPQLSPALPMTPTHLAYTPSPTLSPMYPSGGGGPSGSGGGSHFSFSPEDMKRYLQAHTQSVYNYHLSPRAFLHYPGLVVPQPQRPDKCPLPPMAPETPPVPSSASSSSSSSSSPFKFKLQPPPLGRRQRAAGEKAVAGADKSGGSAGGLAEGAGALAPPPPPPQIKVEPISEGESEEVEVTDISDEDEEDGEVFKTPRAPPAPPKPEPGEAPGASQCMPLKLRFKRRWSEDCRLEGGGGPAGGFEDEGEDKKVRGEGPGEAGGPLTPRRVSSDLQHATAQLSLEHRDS
An outline of the steps:
as §1

In a further assay the target is T9, ETV3L (Homo sapiens, UniProt Q6ZN32 1-361).
T9 sequence: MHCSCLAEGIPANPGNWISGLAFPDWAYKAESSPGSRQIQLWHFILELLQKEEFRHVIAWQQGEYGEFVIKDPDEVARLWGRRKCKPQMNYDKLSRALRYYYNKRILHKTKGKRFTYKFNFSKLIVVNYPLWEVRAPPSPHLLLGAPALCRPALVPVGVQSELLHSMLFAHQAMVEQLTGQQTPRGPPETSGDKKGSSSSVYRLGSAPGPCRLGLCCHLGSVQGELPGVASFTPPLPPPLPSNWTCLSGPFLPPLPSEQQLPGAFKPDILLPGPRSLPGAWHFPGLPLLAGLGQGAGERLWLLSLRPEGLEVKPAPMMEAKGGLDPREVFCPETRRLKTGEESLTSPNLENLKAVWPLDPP
The essentials:
as §1

In another assay the target is T10, ETS2 (Homo sapiens, UniProt P15036 1-469).
T10 sequence: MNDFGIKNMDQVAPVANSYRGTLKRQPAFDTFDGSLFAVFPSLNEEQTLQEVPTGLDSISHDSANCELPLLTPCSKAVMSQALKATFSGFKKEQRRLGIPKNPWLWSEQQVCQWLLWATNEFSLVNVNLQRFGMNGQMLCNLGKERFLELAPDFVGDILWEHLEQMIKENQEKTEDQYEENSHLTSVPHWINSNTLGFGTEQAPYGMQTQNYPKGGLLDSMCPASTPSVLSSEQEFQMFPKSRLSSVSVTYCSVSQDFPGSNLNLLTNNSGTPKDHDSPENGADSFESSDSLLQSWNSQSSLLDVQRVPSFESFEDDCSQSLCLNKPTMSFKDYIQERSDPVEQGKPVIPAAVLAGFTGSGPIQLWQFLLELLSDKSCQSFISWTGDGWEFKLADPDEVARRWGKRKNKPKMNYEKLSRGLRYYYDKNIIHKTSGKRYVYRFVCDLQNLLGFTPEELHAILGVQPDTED
An outline of the steps: as §1

For another assay, the target named is T11, ETV7 (Homo sapiens, UniProt Q9Y603 1-341).
T11 sequence: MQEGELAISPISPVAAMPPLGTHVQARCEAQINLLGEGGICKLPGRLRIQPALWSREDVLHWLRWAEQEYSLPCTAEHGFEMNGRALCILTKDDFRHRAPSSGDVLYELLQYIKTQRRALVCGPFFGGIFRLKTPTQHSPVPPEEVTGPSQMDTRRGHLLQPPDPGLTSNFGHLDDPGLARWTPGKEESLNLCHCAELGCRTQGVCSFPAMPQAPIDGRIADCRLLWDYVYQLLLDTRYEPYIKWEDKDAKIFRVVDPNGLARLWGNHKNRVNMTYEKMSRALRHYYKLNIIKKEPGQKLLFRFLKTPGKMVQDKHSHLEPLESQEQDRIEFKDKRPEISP
The essentials:
as §1

A further assay has as its target T12, ETV3 (Homo sapiens, UniProt P41162-2 1-143).
T12 sequence: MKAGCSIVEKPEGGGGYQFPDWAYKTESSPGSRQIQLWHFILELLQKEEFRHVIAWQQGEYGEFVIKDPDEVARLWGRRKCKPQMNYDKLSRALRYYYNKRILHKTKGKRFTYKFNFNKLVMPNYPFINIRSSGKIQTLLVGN
An outline of the steps: as §1

For a further assay, the target named is ETV6 (Homo sapiens, UniProt P41212 1-452). An outline of the steps:
as §1

The values that follow come from PMC7862700, “An all-to-all approach to the identification of sequence-specific readers for epigenetic DNA modifications on cytosine”.

SPIB, sequence (Q01892 whole entry): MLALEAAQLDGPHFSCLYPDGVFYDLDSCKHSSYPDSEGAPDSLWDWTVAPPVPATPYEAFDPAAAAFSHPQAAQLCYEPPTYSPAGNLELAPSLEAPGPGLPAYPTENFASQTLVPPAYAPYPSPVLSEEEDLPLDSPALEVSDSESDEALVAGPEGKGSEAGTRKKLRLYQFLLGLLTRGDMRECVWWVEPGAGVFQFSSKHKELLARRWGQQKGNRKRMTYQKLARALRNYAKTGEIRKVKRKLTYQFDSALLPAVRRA
ETV6, sequence (P41212 whole entry): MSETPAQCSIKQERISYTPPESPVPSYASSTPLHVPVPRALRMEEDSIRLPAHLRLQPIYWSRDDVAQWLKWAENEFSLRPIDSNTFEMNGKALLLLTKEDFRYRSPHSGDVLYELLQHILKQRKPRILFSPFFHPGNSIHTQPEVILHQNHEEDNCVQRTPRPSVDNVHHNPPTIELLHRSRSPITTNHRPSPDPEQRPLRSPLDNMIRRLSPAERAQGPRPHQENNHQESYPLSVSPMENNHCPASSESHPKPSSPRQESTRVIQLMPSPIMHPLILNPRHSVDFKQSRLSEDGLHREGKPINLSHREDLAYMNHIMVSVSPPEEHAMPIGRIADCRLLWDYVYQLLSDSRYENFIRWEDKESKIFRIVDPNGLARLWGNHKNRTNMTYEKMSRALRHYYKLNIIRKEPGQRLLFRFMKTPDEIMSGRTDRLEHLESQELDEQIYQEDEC
ETV5, sequence (P41161 whole entry): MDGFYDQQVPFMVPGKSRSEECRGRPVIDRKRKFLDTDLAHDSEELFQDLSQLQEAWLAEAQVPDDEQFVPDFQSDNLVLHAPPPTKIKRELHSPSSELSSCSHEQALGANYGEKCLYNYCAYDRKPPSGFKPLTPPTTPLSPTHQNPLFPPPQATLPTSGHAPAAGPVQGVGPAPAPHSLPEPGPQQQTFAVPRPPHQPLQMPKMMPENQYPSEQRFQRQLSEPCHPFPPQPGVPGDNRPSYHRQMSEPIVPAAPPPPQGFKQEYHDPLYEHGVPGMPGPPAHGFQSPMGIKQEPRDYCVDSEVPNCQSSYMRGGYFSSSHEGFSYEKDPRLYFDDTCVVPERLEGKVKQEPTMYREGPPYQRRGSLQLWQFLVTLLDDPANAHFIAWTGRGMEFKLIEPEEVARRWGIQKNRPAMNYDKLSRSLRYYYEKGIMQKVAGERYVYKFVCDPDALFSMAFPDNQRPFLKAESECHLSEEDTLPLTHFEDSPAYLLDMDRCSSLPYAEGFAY
ETV1, sequence (P50549 whole entry): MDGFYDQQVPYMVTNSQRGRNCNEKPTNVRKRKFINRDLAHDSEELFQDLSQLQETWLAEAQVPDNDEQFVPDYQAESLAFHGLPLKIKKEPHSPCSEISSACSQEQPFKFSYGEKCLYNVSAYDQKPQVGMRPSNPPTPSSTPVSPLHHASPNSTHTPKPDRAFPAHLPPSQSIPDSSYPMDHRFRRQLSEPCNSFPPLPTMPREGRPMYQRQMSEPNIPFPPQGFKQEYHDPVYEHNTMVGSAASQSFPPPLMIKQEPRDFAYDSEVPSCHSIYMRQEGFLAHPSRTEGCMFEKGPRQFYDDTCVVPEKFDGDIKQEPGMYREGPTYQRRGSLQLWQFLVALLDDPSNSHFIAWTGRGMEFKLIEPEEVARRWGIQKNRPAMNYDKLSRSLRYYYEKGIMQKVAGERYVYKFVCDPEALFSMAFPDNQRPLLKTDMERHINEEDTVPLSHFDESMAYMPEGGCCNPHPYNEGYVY
ELF1, sequence (P32519 whole entry): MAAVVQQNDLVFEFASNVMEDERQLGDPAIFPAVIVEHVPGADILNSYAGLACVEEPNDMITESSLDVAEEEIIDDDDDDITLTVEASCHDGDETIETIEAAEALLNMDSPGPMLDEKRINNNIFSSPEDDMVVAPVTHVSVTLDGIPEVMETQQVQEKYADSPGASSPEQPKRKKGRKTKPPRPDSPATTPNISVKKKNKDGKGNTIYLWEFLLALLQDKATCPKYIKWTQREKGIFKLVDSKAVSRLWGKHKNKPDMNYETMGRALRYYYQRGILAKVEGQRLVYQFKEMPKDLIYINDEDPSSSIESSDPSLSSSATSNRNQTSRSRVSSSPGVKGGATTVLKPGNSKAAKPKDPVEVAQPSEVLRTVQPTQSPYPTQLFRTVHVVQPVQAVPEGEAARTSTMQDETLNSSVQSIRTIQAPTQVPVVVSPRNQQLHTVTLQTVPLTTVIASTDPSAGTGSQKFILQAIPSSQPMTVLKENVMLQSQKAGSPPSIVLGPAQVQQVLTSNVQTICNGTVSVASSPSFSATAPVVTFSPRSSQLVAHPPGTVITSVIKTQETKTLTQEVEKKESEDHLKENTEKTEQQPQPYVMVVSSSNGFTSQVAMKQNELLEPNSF
ELF4, sequence (Q99607 whole entry): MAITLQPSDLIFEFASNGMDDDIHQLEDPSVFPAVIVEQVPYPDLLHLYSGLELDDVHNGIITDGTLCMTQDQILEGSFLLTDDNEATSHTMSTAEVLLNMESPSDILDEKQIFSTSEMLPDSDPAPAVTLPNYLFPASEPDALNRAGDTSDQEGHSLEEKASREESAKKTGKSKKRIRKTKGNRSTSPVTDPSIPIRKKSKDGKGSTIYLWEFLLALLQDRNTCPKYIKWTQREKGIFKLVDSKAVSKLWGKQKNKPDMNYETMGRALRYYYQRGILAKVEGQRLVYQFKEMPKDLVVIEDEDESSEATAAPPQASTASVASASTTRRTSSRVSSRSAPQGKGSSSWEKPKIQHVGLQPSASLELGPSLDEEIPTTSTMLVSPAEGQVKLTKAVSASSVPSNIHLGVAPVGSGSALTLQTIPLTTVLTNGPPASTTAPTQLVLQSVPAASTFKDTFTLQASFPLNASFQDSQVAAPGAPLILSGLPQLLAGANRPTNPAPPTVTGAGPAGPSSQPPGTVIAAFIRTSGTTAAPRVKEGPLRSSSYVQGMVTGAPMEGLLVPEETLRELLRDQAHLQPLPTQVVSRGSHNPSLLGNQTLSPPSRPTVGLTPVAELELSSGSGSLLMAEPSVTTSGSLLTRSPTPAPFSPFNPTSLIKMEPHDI

For TGCCCA, the binding signal was 1.23 fold enrichment (6-mer frequency, TF over GST control) with ELK1; 1.19 fold enrichment (6-mer frequency, TF over GST control) in the assay with GABPA; 1.14 fold enrichment (6-mer frequency, TF over GST control) with ERG; 1.16 fold enrichment (6-mer frequency, TF over GST control) in the assay with ELF1; 1.08 fold enrichment (6-mer frequency, TF over GST control) with EHF; 1.09 fold enrichment (6-mer frequency, TF over GST control) in the assay with SPI1. Also, the binding signal was 1.12 fold enrichment (6-mer frequency, TF over GST control) in the assay with SPIB; 1.21 fold enrichment (6-mer frequency, TF over GST control) in the assay with FEV; 1.2 fold enrichment (6-mer frequency, TF over GST control) with ETV5; 1.2 fold enrichment (6-mer frequency, TF over GST control) with ELF4; 1.25 fold enrichment (6-mer frequency, TF over GST control) with ELK4; 1.1 fold enrichment (6-mer frequency, TF over GST control) with ETV2. Also, the binding signal was 1.03 fold enrichment (6-mer frequency, TF over GST control) with ETV1; 1.12 fold enrichment (6-mer frequency, TF over GST control) in the assay with ERF; 1.12 fold enrichment (6-mer frequency, TF over GST control) with ETV3L; 1.12 fold enrichment (6-mer frequency, TF over GST control) in the assay with ETS2; 1.23 fold enrichment (6-mer frequency, TF over GST control) with ETV7; 1.15 fold enrichment (6-mer frequency, TF over GST control) in the assay with ETV3. Moreover, the binding signal in the assay with ETV6 is 1.14 fold enrichment (6-mer frequency, TF over GST control).
